Test results from PubChem BioAssay.
Active and inactive are the calls of the source.

Experiments:
[1] = binders of probe aFSTL3 on microarray, primary screen, stem cell growth factor project, biochemical, small-molecule microarray, fluorescence 635/667 (AID 1064); conditions: higher = more signal;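 also: measures binding of the biotinylated anti-FSTL3 antibody to printed compounds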
[2] = binders from COS7 lysate, DM2A8 probe, primary screen, torsin A project, cell lysate, small-molecule microarray, fluorescence 635/667 (AID 1065); conditions: higher = more signal, COS7 lysate expressing mutant human TOR1A
[3] = binders of probe aFGF2 on microarray, primary screen, stem cell growth factor project, biochemical, small-molecule microarray, fluorescence 635/667 (AID 1067); conditions: higher = more signal;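 also: measures binding of biotinylated aFGF2 protein to printed compounds on slides; z-score merges feature fluorescence and signal-to-noise across triplicate slides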
[4] = binders of probe aFGF10 on microarray, primary screen, stem cell growth factor project, biochemical, small-molecule microarray, fluorescence 635/667 (AID 1071); conditions: higher = more signal;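 also: score merges 667 nm spot intensity and signal to noise from triplicate slides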
[5] = target: Neurogenic locus notch homolog protein 2 (Homo sapiens) (UniProt Q04721); test: Notch2 binders on small-molecule microarrays, primary screen, biochemical, small-molecule microarray, 635 nm fluorescence, stem cell growth factors (AID 1073); conditions: Notch2 binding, higher = more signal
[6] = target: Pro-neuregulin-1, membrane-bound isoform (Homo sapiens) (UniProt Q02297); test: NRG1 binders on small-molecule microarrays, primary screen, psychiatric disease protein project, biochemical, small-molecule microarray, fluorescence 635/667 (AID 1075); conditions: NRG1 binding, 635 nm fluorescence, higher = more signal;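 also: score combines 667 nm spot fluorescence with signal to noise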
Sequence of Pro-neuregulin-1, membrane-bound isoform (Homo sapiens) (Q02297 whole entry, looked up, the tested form may be a part, canonical isoform): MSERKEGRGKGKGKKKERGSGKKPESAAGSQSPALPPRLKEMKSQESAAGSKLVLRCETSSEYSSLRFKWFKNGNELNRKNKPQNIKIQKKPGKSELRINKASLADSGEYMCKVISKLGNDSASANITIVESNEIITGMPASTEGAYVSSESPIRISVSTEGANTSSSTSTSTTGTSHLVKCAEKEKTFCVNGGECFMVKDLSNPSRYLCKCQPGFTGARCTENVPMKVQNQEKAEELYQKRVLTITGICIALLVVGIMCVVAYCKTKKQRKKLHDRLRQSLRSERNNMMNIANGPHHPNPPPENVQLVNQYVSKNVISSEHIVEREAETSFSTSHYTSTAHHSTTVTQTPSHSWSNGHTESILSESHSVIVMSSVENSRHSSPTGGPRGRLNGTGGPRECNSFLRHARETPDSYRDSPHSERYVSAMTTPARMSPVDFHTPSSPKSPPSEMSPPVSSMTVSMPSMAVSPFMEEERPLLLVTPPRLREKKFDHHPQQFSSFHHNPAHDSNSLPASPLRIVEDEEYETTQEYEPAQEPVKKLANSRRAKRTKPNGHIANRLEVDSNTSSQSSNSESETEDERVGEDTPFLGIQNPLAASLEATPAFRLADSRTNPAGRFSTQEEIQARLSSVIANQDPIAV

[7] = tested on: Neuregulin-1 EGF-like domain; test: binders of neuregulin-1 EGF-like domain, primary screen, biochemical, small-molecule microarray, 635 nm fluorescence (AID 1081); conditions: small-molecule microarray binding, higher = more signal;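 also: binding of the protein to compounds printed on small-molecule microarray slides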
[8] = FRG1 promoter luciferase signal modulators, primary screen, FRG1 inhibition for FSHD, cell-based, C2C12 myotubes, firefly/Renilla luciferase, luminescence (AID 1084); conditions: higher = more signal, called active from +8 up or from −8 down
[9] = binders of probe aFST on microarray, primary screen, stem cell growth factor project, biochemical, small-molecule microarray, fluorescence 635/667 (AID 1086); conditions: higher = more signal;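 also: score merges 667 nm fluorescence with signal-to-noise of each printed compound spot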
[10] = binders of probe aHhip on microarray, primary screen, stem cell growth factor project, biochemical, small-molecule microarray, fluorescence 635/667 (AID 1087); conditions: higher = more signal;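 also: score merges spot fluorescence at 667nm with spot signal to noise ratio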
[11] = tested on: PRMT1 (protein arginine N-methyltransferase 1); test: PRMT1 binders on small-molecule microarrays, primary screen, biochemical, small-molecule microarray, 635 nm fluorescence (AID 1088); conditions: small-molecule microarray binding, higher = more signal;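 also: binding of Prmt1 protein to compounds spotted on small-molecule microarray slides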
[12] = yeast growth modulation, basal conditions, primary screen, YJM789 clinical isolate, OD600, 24 h (AID 1089);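 also: growth of clinical yeast isolate S. cerevisiae YJM 789 seeded 1000 cells per well; test concentration not given here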; conditions: S. cerevisiae YJM789 growth, higher = more signal, called active from +8 up or from −8 down
[13] = fission yeast growth modulation, primary screen, strain 972, OD600, 24 h, no modulator (AID 1090);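 also: basal condition with compound alone and no growth modifier present; test concentration not given here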; conditions: S. pombe 972 growth, higher = more signal, called active from +8 up or from −8 down
[14] = S. cerevisiae growth modulation with rapamycin, primary screen, strain BY4716, OD600, 96 h (AID 1091); conditions: higher = more signal, called active from +8 up or from −8 down; also: test concentration not given here
[15] = target: Torsin-1A-interacting protein 2 (Homo sapiens) (UniProt Q8NFQ8); test: LULL1 binders on small-molecule microarray, primary screen, cell lysate, human LULL1 lysate, 635/667 nm fluorescence (AID 1092); conditions: hLULL1 lysate binding, 635 nm fluorescence, higher = more signal;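 also: probe is lysate of COS7 cells overexpressing human LULL1; score merges per-feature 667 nm fluorescence with signal-to-noise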
Sequence of Torsin-1A-interacting protein 2 (Homo sapiens) (Q8NFQ8 whole entry, looked up): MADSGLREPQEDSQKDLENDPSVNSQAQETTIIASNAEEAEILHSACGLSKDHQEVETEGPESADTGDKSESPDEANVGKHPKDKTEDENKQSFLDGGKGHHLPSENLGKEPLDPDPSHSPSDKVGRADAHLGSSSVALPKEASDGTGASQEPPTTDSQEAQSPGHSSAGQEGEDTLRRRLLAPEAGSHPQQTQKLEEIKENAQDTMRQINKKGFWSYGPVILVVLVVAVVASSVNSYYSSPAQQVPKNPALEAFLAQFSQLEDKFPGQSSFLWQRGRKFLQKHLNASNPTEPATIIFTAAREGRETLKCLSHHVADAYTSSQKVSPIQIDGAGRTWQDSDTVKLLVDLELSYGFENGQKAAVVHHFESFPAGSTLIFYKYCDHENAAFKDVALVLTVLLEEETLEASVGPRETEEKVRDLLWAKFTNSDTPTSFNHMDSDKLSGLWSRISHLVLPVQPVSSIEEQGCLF

[16] = E. coli growth modulation, two-sided OD650, primary screen, E. coli filamentation project, strain DRC41, 24 h (AID 1093); conditions: OD650, 24 h, higher = more signal, called active from +8 up or from −8 down;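 also: MC1000 strain lacking acrAB efflux and sulA so SOS filamentation is blocked; test concentration not given here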
[17] = small-molecule microarray binders of probe aLefty2, primary screen, biochemical, biotinylated probe, 635/667 nm fluorescence (AID 1094); conditions: higher = more signal;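 also: score merges spot fluorescence near 667 nm with spot signal-to-noise ratio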
[18] = tested on: Noggin (protein binding on small-molecule microarray); test: Noggin binders on small-molecule microarray, primary screen, biochemical, 635/667 nm fluorescence (AID 1095); conditions: 635 nm fluorescence, higher = more signal;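 also: score merges 667 nm feature fluorescence with signal to noise over triplicate slides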
[19] = target: Neurogenic locus notch homolog protein 3 (Homo sapiens) (UniProt Q9UM47); test: NOTCH3 binders on small-molecule microarray, primary screen, biochemical, 635/667 nm fluorescence (AID 1096); conditions: NOTCH3 binding, 635 nm fluorescence, higher = more signal
Sequence of Neurogenic locus notch homolog protein 3 (Homo sapiens) (Q9UM47 whole entry, looked up): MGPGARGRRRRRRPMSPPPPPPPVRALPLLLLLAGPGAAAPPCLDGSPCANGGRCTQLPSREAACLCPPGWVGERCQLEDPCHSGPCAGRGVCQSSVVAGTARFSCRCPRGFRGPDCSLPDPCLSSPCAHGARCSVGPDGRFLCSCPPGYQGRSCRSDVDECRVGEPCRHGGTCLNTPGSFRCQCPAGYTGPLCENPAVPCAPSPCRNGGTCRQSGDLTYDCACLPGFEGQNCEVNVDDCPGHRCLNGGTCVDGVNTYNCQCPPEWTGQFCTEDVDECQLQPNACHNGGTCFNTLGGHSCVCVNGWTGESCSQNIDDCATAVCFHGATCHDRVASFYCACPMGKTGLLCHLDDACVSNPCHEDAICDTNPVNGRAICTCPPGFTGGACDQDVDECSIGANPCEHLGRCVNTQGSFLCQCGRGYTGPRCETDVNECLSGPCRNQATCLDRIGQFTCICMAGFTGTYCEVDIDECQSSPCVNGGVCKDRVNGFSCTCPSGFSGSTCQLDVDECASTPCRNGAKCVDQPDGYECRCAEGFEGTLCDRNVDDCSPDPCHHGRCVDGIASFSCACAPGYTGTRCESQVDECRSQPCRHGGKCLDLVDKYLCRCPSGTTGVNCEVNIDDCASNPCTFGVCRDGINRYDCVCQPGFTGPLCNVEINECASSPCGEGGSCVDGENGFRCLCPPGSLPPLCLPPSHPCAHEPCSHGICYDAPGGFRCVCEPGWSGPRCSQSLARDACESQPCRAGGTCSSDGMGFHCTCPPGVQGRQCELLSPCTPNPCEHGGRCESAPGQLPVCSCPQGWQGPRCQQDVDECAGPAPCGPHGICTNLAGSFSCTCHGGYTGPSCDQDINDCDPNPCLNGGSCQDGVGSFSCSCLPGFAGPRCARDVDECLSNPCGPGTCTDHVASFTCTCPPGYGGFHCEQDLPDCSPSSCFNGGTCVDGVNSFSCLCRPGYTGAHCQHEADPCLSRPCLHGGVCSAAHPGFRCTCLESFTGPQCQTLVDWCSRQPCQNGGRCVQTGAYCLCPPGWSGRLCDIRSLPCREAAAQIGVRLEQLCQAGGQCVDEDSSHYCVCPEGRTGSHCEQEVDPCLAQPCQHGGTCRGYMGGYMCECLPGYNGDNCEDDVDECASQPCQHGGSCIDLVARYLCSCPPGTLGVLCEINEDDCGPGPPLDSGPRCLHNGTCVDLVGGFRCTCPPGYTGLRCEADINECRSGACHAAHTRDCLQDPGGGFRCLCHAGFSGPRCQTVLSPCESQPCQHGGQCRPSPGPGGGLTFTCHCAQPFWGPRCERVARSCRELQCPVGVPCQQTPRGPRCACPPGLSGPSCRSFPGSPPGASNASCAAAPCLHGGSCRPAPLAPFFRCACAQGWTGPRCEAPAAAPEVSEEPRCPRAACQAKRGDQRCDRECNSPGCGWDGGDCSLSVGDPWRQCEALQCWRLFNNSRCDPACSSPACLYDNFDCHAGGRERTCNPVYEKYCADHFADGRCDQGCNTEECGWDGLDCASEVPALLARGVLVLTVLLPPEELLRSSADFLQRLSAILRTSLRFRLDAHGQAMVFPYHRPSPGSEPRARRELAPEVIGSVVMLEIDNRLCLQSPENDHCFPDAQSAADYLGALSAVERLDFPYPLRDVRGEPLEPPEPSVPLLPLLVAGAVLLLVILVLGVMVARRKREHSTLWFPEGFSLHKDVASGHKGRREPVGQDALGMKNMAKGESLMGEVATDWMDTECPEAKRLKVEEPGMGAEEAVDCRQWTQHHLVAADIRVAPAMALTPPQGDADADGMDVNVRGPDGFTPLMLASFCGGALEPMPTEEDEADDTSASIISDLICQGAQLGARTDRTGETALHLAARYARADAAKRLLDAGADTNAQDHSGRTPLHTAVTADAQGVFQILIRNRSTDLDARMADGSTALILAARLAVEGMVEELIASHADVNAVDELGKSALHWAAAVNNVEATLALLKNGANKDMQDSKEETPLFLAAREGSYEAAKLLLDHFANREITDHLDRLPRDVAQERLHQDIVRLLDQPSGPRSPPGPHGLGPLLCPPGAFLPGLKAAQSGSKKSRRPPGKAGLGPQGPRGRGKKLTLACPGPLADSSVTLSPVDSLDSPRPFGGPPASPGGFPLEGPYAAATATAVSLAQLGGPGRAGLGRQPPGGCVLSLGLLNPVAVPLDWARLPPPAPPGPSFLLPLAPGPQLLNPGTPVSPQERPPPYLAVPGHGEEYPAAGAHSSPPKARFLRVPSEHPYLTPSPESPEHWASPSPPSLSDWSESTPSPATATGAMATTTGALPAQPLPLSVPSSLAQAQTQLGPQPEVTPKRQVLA

[20] = small-molecule microarray binders of probe aEGFR, primary screen, biochemical, biotinylated probe, 635/667 nm fluorescence (AID 1097); conditions: higher = more signal;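 also: probe is a biotinylated anti-EGFR antibody binding compounds printed on slides; score combines fluorescence near 667 nm and signal to noise of each spot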

SMILES	composite z-score [1]	composite z-score [2]	composite z-score [3]	composite z-score [4]	composite z-score [5]	composite z-score [6]	composite z-score [7]	z-score [8]	composite z-score [9]	composite z-score [10]	composite z-score [11]	z-score [12]	z-score [13]	z-score [14]	composite z-score [15]	z-score [16]	composite z-score [17]	composite z-score [18]	composite z-score [19]	composite z-score [20]
CN(C)CCCC[C@@H]1NC(=O)[C@@H]2C[C@H](C(=O)NCCCCCNC(=O)CS)[C@H](c3ccc(O)cc3)N2C1=O	0.174	0.522	0.0918	0.429	0.728	0.264	1.22	0.47 (inactive)	-0.0694	0.382	1.42	0.081 (inactive)	-1.42 (inactive)	-0.342 (inactive)	0.863	1.14 (inactive)	-0.0079	1.88	0.208	0.268
O=C/C=C/c1ccc(/C=C/c2ccccc2)cc1	1.02	0.107	-0.105	-0.324	-0.429	-0.422	-0.34	3.71 (inactive)	0.204	0.154	-0.742	-2.92 (inactive)	-19.7 (active)	-1.59 (inactive)	-0.917	1.51 (inactive)	0.0262	-0.43	-1.2	-0.225
CCOC(=O)C1=CCC(c2cccc3ccccc23)N(S(=O)(=O)c2ccc(C)cc2)C1 (stereo not given)	0.609	-0.0897	0.0346	0.323	1.46	1.21	1.01	-1.05 (inactive)	0.95	-0.0237	0.614	-0.109 (inactive)	1.4 (inactive)	3.55 (inactive)	1.64	-0.461 (inactive)	0.346	-0.375	0.976	0.211
C[C@@H]1NC(=O)[C@H](Cc2ccccc2)NC(=O)[C@@]23C(=O)N[C@@H](Cc4ccccc4)C2[C@H](C)[C@@]2(C)O[C@H]2C3/C=C/C/C=C\CNC1=O (stereo not given in full)	-0.191	-0.0483	-0.111	0.0009	-0.315	-0.318	-0.603	-0.225 (inactive)	-0.784	0.122	-0.747	0.723 (inactive)	0.0909 (inactive)	0.937 (inactive)	-1.73	-1.38 (inactive)	-0.174	0.0939	-0.769	-0.171
COCCOC(=O)N1C(=O)[C@@]2(c3cc(C#CCC(C(=O)OC)C(=O)OC)ccc31)[C@H](c1ccccc1OCCO)N1[C@H](c3ccccc3)[C@H](c3ccccc3)OC(=O)[C@H]1[C@@H]2C(=O)N1CCCCCCC1	3.6	0.618	0.486	0.388	0.966	0.889	1.33	-0.0751 (inactive)	2.9	2.32	1.51	1.22 (inactive)	0.639 (inactive)	3.35 (inactive)	3.29	-0.366 (inactive)	1.53	1.63	1.11	0.83
C=CCNC(=O)[C@H]1[C@@H]2C(=O)O[C@@H](c3ccccc3)[C@@H](c3ccccc3)N2[C@@H](c2ccc(O)cc2)[C@]12C(=O)Nc1ccc(C#CCNC(N)=O)cc12	0.587	-0.0883	-0.128	-0.608	-1.11	1.07	0.858	-0.477 (inactive)	-0.526	-0.21	0.0982	-0.396 (inactive)	-0.37 (inactive)	0.402 (inactive)	1.87	2.18 (inactive)	-0.282	-0.643	-1.01	-0.216
COC(=O)c1ccc(C#CC(NP(=O)(c2ccccc2)c2ccccc2)c2ccccc2)cc1 (stereo not given)	0.301	-0.214	-0.108	0.182	1.87	1.68	1.36	-0.131 (inactive)	1.34	2.35	-0.362	-0.664 (inactive)	-11.5 (active)	1.25 (inactive)	3.14	0.0037 (inactive)	0.594	-0.0434	1.05	0.093
CSCC[C@@H]1NC(=O)CC=C[C@@H](C)COC(=O)[C@H](CCSC)NC(=O)CC=C[C@@H](C)COC1=O	-0.678	1.31	-0.127	0.0086	-0.121	-0.283	-0.26	-0.889 (inactive)	-0.15	0.0578	-0.153	-0.981 (inactive)	-1.12 (inactive)	-1.03 (inactive)	-0.452	-0.566 (inactive)	-0.137	0.877	-0.35	-0.128
C#C[C@H](O[Si](C#Cc1ccccc1)(C(C)C)C(C)C)c1ccccc1	-0.16	-0.232	-0.0956	0.125	-0.677	-0.328	-0.305	1.15 (inactive)	-0.649	-0.233	0.0132	-22.2 (active)	-20.1 (active)	-2.8 (inactive)	0.504	-0.227 (inactive)	-0.279	-0.251	-0.406	-0.25
CCOC(=O)C1=CC[C@@H](c2ccccc2)N(S(=O)(=O)c2ccc(C)cc2)[C@H]1C	-0.386	1.09	0.0257	1.11	1.59	1.45	1.12	-2.8 (inactive)	0.691	-0.0994	1.53	0.889 (inactive)	-0.212 (inactive)	2.81 (inactive)	3.41	-0.607 (inactive)	0.0018	0.672	1.09	0.114
